The entries come from a sample that favours the strongest signals as a whole.
Columns and labels:
Assay in all cases: glycan array binding signal (z-score within array); higher = stronger binding
Settings in all cases: glycan notation: IUPAC condensed, linker removed
[1] = molecular target: Gal6P(b1-4)GlcNAc
In short: (§1)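 The Consortium for Functional Glycomics database supplied 3228 glycan arrays, of which those lacking an available protein sequence were dropped. The binding signal, a within-array Z-score, was averaged across arrays of the same protein sequence and across linkers. Negative scores can be read as non-binding.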

[2] = molecular target: GalNAc(a1-3)Gal
In short: as §1

[3] = molecular target: GalNAc(b1-3)Gal
In short: as §1

[4] = molecular target: GalNAc(b1-3)Gal(a1-4)Gal(b1-4)GlcNAc(b1-3)Gal(b1-4)Glc
In short: as §1

[5] = molecular target: GalNAc(b1-4)GlcNAc(b1-2)Man
In short: as §1

[6] = molecular target: Glc(b1-4)Glc
In short: as §1

[7] = molecular target: GlcNAc(b1-2)Gal(b1-3)GalNAc
In short: as §1

[8] = molecular target: GlcNAc(b1-2)[GlcNAc(b1-4)]Man(a1-3)[GlcNAc(b1-4)][GlcNAc(b1-2)[GlcNAc(b1-6)]Man(a1-6)]Man(b1-4)GlcNAc(b1-4)GlcNAc
In short: as §1

[9] = molecular target: GlcNAc(b1-3)Gal(b1-4)Glc
In short: as §1

[10] = molecular target: GlcNAc(b1-3)Gal(b1-4)GlcNAc(b1-2)Man(a1-3)[GlcNAc(b1-3)Gal(b1-4)GlcNAc(b1-2)Man(a1-6)]Man(b1-4)GlcNAc(b1-4)GlcNAc
In short: as §1

[11] = molecular target: GlcNAc(b1-3)Gal(b1-4)GlcNAc(b1-3)Gal(b1-4)GlcNAc(b1-2)[GlcNAc(b1-3)Gal(b1-4)GlcNAc(b1-3)Gal(b1-4)GlcNAc(b1-6)]Man(a1-6)[GlcNAc(b1-3)Gal(b1-4)GlcNAc(b1-3)Gal(b1-4)GlcNAc(b1-2)Man(a1-3)]Man(b1-4)GlcNAc(b1-4)[Fuc(a1-6)]GlcNAc
In short: as §1

[12] = molecular target: GlcNAc(b1-3)Gal(b1-4)GlcNAc(b1-3)Gal(b1-4)GlcNAc(b1-3)Gal(b1-4)GlcNAc(b1-3)Gal(b1-4)GlcNAc(b1-2)Man(a1-3)[GlcNAc(b1-3)Gal(b1-4)GlcNAc(b1-3)Gal(b1-4)GlcNAc(b1-3)Gal(b1-4)GlcNAc(b1-3)Gal(b1-4)GlcNAc(b1-2)Man(a1-6)]Man(b1-4)GlcNAc(b1-4)GlcNAc
In short: as §1

[13] = molecular target: GlcNAc(b1-3)Gal(b1-4)GlcNAc(b1-3)Gal(b1-4)GlcNAc(b1-3)GalNAc
In short: as §1

[14] = molecular target: Neu5Ac(a2-3)Gal(b1-3)GalNAc(b1-3)Gal(a1-4)Gal(b1-4)Glc
In short: as §1

[15] = molecular target: Neu5Ac(a2-3)Gal(b1-3)GlcNAc(b1-2)[Neu5Ac(a2-3)Gal(b1-3)GlcNAc(b1-4)]Man(a1-6)[Neu5Ac(a2-3)Gal(b1-3)GlcNAc(b1-2)Man(a1-3)]Man(b1-4)GlcNAc(b1-4)GlcNAc
In short: as §1

[16] = molecular target: Neu5Ac(a2-3)Gal(b1-4)GlcNAc(b1-2)Man(a1-3)[Neu5Ac(a2-3)Gal(b1-4)GlcNAc(b1-2)Man(a1-6)]Man(b1-4)GlcNAc(b1-4)[Fuc(a1-6)]GlcNAc
In short: as §1

[17] = molecular target: Neu5Ac(a2-3)Gal(b1-4)[Fuc(a1-3)]GlcNAc(b1-2)Man
In short: as §1

[18] = molecular target: Neu5Ac(a2-3)Gal(b1-4)[Fuc(a1-3)]GlcNAc(b1-6)[Neu5Ac(a2-3)Gal(b1-3)]GalNAc
In short: as §1

[19] = molecular target: Neu5Ac(a2-3)Gal(b1-4)[Fuc(a1-3)]GlcNAc6S
In short: as §1

[20] = molecular target: Neu5Ac(a2-6)Gal(b1-4)GlcNAc
In short: as §1

[21] = molecular target: Neu5Ac(a2-6)Gal(b1-4)GlcNAc(b1-2)Man(a1-3)[Gal(b1-4)GlcNAc(b1-2)Man(a1-6)]Man(b1-4)GlcNAc(b1-4)GlcNAc
In short: as §1

[22] = molecular target: Neu5Ac(a2-6)Gal(b1-4)GlcNAc(b1-2)Man(a1-3)[Neu5Ac(a2-6)Gal(b1-4)GlcNAc(b1-2)Man(a1-6)]Man(b1-4)GlcNAc(b1-4)[Fuc(a1-6)]GlcNAc
In short: as §1

[23] = molecular target: Neu5Ac(a2-6)Gal(b1-4)GlcNAc(b1-3)Gal(b1-4)GlcNAc(b1-3)Gal(b1-4)GlcNAc(b1-2)Man(a1-3)[Neu5Ac(a2-6)Gal(b1-4)GlcNAc(b1-3)Gal(b1-4)GlcNAc(b1-3)Gal(b1-4)GlcNAc(b1-2)Man(a1-6)]GalNAc
In short: as §1

[24] = molecular target: Neu5Ac(a2-6)Gal(b1-4)GlcNAc(b1-3)[Neu5Ac(a2-6)Gal(b1-4)GlcNAc(b1-6)]GalNAc
In short: as §1

[25] = molecular target: Neu5Ac(a2-8)Neu5Ac(a2-3)Gal(b1-3)GalNAc(b1-4)[Neu5Ac(a2-8)Neu5Ac(a2-3)]Gal(b1-4)Glc
In short: as §1

[26] = molecular target: Neu5Ac(a2-8)Neu5Ac(a2-3)[Gal(b1-3)GalNAc(b1-4)]Gal(b1-4)Glc
In short: as §1

[27] = molecular target: Neu5Ac(b2-6)Gal(b1-4)GlcNAc
In short: as §1

[28] = molecular target: Neu5Gc(a2-8)Neu5Gc(a2-3)Gal(b1-4)GlcNAc(b1-3)Gal(b1-4)GlcNAc
In short: as §1

B1: Agalectin (Anopheles gambiae) (protein)
chain: MSNRPFTAKFPRYPENGDEVFIRGKLKDDAKSFSVNFCLPRPAQVAEHQTPPYIALHFKTIYDERDDTSRVVLNWKNLQWQQEEVLDNYWHVDRSQTFRVVFRLHEDCIKVFVNSVDHPPDYQFPVQLPLDQIESIELWDDVEHVEEISFRYDNGNSY
What does the source list for B1?
glycan array binding signal (z-score) [1]: -0.335; glycan array binding signal (z-score) [2]: -0.221; glycan array binding signal (z-score) [3]: -0.678; glycan array binding signal (z-score) [4]: 0.038; glycan array binding signal (z-score) [5]: 0.499; glycan array binding signal (z-score) [6]: -0.613; glycan array binding signal (z-score) [7]: -1.34; glycan array binding signal (z-score) [8]: -0.389; glycan array binding signal (z-score) [9]: -0.291; glycan array binding signal (z-score) [10]: -0.912; glycan array binding signal (z-score) [11]: 3.5; glycan array binding signal (z-score) [12]: 3.07; glycan array binding signal (z-score) [13]: -0.362; glycan array binding signal (z-score) [14]: 0.518; glycan array binding signal (z-score) [15]: 0.945; glycan array binding signal (z-score) [16]: -0.933; glycan array binding signal (z-score) [17]: 0.193; glycan array binding signal (z-score) [18]: 3.95; glycan array binding signal (z-score) [19]: 3.86; glycan array binding signal (z-score) [20]: 0.241; glycan array binding signal (z-score) [21]: -0.321; glycan array binding signal (z-score) [22]: 5.84; glycan array binding signal (z-score) [23]: 2.96; glycan array binding signal (z-score) [24]: -0.501; glycan array binding signal (z-score) [25]: 0.647; glycan array binding signal (z-score) [26]: -0.464; glycan array binding signal (z-score) [27]: -0.879; glycan array binding signal (z-score) [28]: 0.981

Source: the supplement of paper PMC8728848
